Here are results for eleven compounds from PubChem BioAssay (NCATS).

Assay [1] can be described thus: Cellular Toxicity (caspase-3) Hek293 (AID 664).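 Further: cells exposed to compound for 16 h at 37 °C before readout.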 The settings on record: HEK293 caspase-3 activation; caspase-3 activation: at 92.2 µM (top of the series), DMSO = 0%, 100 µM tamoxifen = 100%. The essentials:
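Activation of caspase-3/7 is measured as increased luminescence from cleaved peptide-aminoluciferin substrate in HEK293 cells treated 16 hours at 37 °C. AC50 values come from Hill-equation fits of concentration-response data.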

A short description of assay [2]: Cellular Toxicity (caspase-3) N2a (AID 665).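 Further: compound exposure lasted 16 h at 37 °C before readout.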 As to conditions: Potency: caspase-3 activation. The essentials:
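Plated mouse neuroblastoma N2a cells received titrated compounds for 16 h in complete medium. Caspase activity was then detected with a peptide-aminoluciferin luminescent reagent.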

The nature of assay [3]: Cellular Toxicity (caspase-3) NIH 3T3 (AID 666).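 Further: caspase signal read after 16 h compound exposure; 0% = DMSO basal and 100% = 100 µM tamoxifen stimulation.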 The essentials: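 Concentration-response qHTS in NIH 3T3 mouse fibroblasts scores caspase-3/7 activation as rising luminescence after 16 hr compound exposure. Signals are scaled between DMSO-only and 100 uM tamoxifen.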
Assay [4] in a line: Cellular Toxicity (caspase-3) Renal Proximal Tubule (AID 667).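 Further: cells exposed to compound for 16 hours at 37 °C before detection; 0% = DMSO basal and 100% = 10 µM staurosporine.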 The settings on record: Potency: caspase-3 activation. In a few lines: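 Primary rat proximal tubule cells, 1000/well, 5 h plating at 37 °C, then compound 16 h at 37 °C. Caspase-Glo 3/7 reagent, 1 h RT, luminescence. Normalized to DMSO (basal) and 10 uM staurosporine (100%); Hill-fit AC50.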
In assay [5] the target is Guanine nucleotide-binding protein G(i) subunit alpha-1 (Homo sapiens) (UniProt P63096). Briefly: qHTS Assay for Inhibitors of RGS12 GoLoco Motif Activity (Green Fluorophore) (AID 879).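 Further: 0% = labeled peptide with Gαi1 and full inhibition = labeled peptide alone without protein; negative values mean loss of peptide binding seen as reduced polarization.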 In a few lines: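 Fluorescence polarization assay: 50 nM Gαi1 with 10 nM FITC-labeled RGS12 GoLoco peptide in 10 mM Tris pH 7.5, 150 mM NaCl, 0.1 mM GDP, 0.05% NP40, 10 min at room temperature with compound.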
For orientation: qHTS replaces the single test concentration by a dilution series.

Assay [6] deals with Cytochrome P450 2D6 (Homo sapiens) (UniProt P10635). Put plainly: qHTS Assay for Inhibitors and Substrates of Cytochrome P450 2D6 (AID 891). Further: nearly all actives have a fitted effect of over 60% in size. Further: potency means the concentration at half of the fitted maximal effect. In a few lines: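 Human CYP2D6 (5 nM) with 30 uM Luciferin-ME EGE (at Km) in 100 mM KPO4, compound preincubated 10 min, then NADPH regeneration system for 60 min at room temperature. Luciferin read by luminescence; normalized to 1.43 uM quinidine.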

Assay [7] has as its target Cytochrome P450 2C19 (Homo sapiens) (UniProt P33261). Put plainly: qHTS Assay for Inhibitors and Substrates of Cytochrome P450 2C19 (AID 899). Further: nearly all actives have a fitted effect of over 60% in size. Further: potency means the concentration at half of the fitted maximal effect. In a few lines: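 In 50mM KPO4, the reaction held 5nM enzyme and KM-level (10uM) Luciferin-H EGE; it ran 60 min at 37C after NADPH regeneration and a 10 min compound preincubation. Luminescence values were scaled to 57uM ketoconazole as complete inhibition.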

Assay [8] can be described thus: Confirmation and Secondary Assay for Modulators of Hemoglobin Beta Chain Splicing at IVS2 654 locus (AID 910).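 Further: per-well total GFP intensity by laser scanning cytometry after 2-day treatment; % of control where 0% means no effect.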 In a few lines: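 HeLa cells stably carrying EGFP interrupted by mutant beta-globin IVS2-654 intron (CMV-driven) were treated with compound for 2 days at 37C; corrected splicing was scored as total peak GFP intensity per well (488 nm excitation, 500-520 nm emission).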

Assay [9] can be described thus: qHTS Assay for Identification of Small Molecule Agonists for Hypoxia Response Element Signaling Pathway (AID 914; active means well fitted activation curve with a large enough effect in the signal ratio, with a control signal flat, not every such curve was filed as active; the % refers to the signal ratio; further: % of control where 0% means no effect). The settings on record: ME-180 (cervical carcinoma) HRE-bla reporter, beta-lactamase ratio, CoCl2, 17 h; hits give high values. The essentials: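 Reporter activity (beta-lactamase, CCF4 460nm/530nm ratio) in HRE-bla ME-180 cells is recorded after 17 h compound exposure with EC50 CoCl2 at 37 degrees Celsius. AC50 values come from titration data.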

Assay [10] can be described thus: qHTS Assay for Identification of Small Molecule Agonists for Thrombopoietin (TPO) Signaling Pathway (AID 917). Further: on the % scale 0 is the no-effect control and ±100 the full control effect. The essentials:
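Murine Ba/F3 cells stably expressing human TPO receptor and a Glycoprotein IIb promoter–luciferase reporter were IL-3-starved overnight, then treated with compounds plus TPO (26 pM final, its EC50) for 24 hrs at 37 C; luminescence was read.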

The nature of assay [11]: Confirmation and Secondary Assay for Modulators of Hemoglobin Beta Chain Splicing at IVS2 705 locus (AID 930).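 Further: HeLa cells stably expressing the EGFP-705 splicing reporter; GFP fluorescence per well restored by corrected splicing of the IVS2-705 intron in EGFP; % of control where 0% means no effect.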 In a few lines: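 Stable HeLa line with EGFP disrupted by mutant beta-globin intron 2 (705). Overnight attachment, then 2 days of compound at 37C, 5% CO2. Signal: peak GFP intensity summed over objects 5-250 µm.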
For assay [12], the target named is Pyruvate kinase (Leishmania mexicana) (UniProt Q27686). Put plainly: qHTS Validation Assay for Inhibitors of Leishmania Mexicana Pyruvate Kinase (AID 945).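 Further: 0% = DMSO only neutral control wells.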 The essentials: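 Mutant LmPYK (E451W), 0.2 nM, plus 0.5 mM PEP and 0.1 mM ADP in 50 mM imidazole pH 7.2 containing 0.01% Tween 20 and 0.05% BSA. Incubated 1 h at room temperature; luminescence via PKLight, normalized to DMSO.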

Assay [13] concerns the target Cytochrome P450 3A4 (Homo sapiens) (UniProt P08684). Put plainly: qHTS Assay for Inhibitors and Substrates of Cytochrome P450 3A4 (AID 884). Further: nearly all actives have a fitted effect of over 50% in size. Further: potency means the concentration at half of the fitted maximal effect. In a few lines:
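20 nM human CYP3A4 with 25 uM Luciferin-PPXE (at KM) in 200 mM KPO4, preincubated 10 min with compound; NADPH regeneration started a 60 min RT reaction. Luciferin detected by luminescence, normalized to 57 uM ketoconazole as full inhibition.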

The target is the same in assay [14]. Briefly: qHTS Assay for Activators of Cytochrome P450 3A4 (AID 885). Further: nearly all actives have a fitted effect of over 65% in size. In a few lines: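 20nM CYP3A4 + 25uM Luciferin-PPXE (=KM), 200mM KPO4; cpd 10 min RT; NADPH regen, 60 min RT; stop w/ detection buffer, 20 min; luminescence. Normalized to 57 uM ketoconazole.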
A short description of assay [15]: qHTS Assay for Identification of Small Molecule Antagonists for NFkB Signaling Pathway (AID 895; active means well fitted inhibition curve with a large enough effect in the signal ratio, with a control signal flat, not every such curve was filed as active; the % refers to the signal ratio; further: on the % scale 0 is the no-effect control and ±100 the full control effect). The essentials: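 NFkB-bla ME-180 cervical carcinoma cells with beta-lactamase reporter under NFkB response element; compounds added, then TNF alpha at 10 pM final (EC50), 5 h at 37 C. LiveBLAzer substrate 2 h, room temperature; emission 460/530 nm at 405 nm excitation.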

Assay [16] deals with Muscarinic acetylcholine receptor M1 (Rattus norvegicus) (UniProt P08482). Put plainly: qHTS Assay for Antagonists of Acetylcholine Muscarinic M1 Receptor: Kinetic Measurement of Intracellular Calcium Response (AID 943).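 Further: Fluo-4 calcium signal as peak divided by basal fluorescence over 4 min; nearly all actives have a fitted effect of over 75% in size.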 The essentials: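 Intracellular calcium flux, recorded with Fluo-4 in a kinetic plate reader, served as signal; the response to carbachol at EC80 (100 nM final) was taken as maximal over minimal fluorescence after a 10 min compound pre-incubation in rat M1-CHO cells.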

For assay [17] the target is unchanged. Briefly: qHTS Assay for Antagonists of Acetylcholine Muscarinic M1 Receptor: Measurement of IP-One Response (AID 944). Further: nearly all actives have a fitted effect of over 75% in size. In a few lines:
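Steps: plate transfected CHO-M1 cells overnight; add test compound, 10 min; add carbachol (200 nM, EC80) in stimulation buffer with LiCl; incubate 30 min; add labelled IP1 tracer and anti-IP1 antibody in lysis buffer; read HTRF after 10 min.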

The target of assay [18] is Cytochrome P450 2C9 (Homo sapiens) (UniProt P11712). Put plainly: qHTS Assay for Inhibitors and Substrates of Cytochrome P450 2C9 (AID 883). Further: nearly all actives have a fitted effect of over 60% in size. Further: potency means the concentration at half of the fitted maximal effect. In a few lines: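 CYP2C9 deoxyluciferin hydroxylation, 37C, 60 min with NADPH regeneration; 10nM enzyme, 100uM Luciferin-H (KM). Glo detection reagent stopped reaction; luminescence normalized to sulphaphenazole (57uM) full inhibition.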

Each structure is given as a SMILES string. Where “and” joins values, the source holds several entries; their conditions need not be identical. Identical values can stand only once. Unmarked numbers belong to inactive results. Results filed as inconclusive are left out. Calls of active or inactive are those of the source. Unless noted, the call rests on the fitted dose curve; in most records, active means well fitted curve in the direction sought with a large enough effect; inconclusive means small, poorly fitted or top-dose-only effect, or another doubt; inactive means no such curve, though single readings can be large; an effect the other way counts as inactive or inconclusive.

Pyruvate kinase (Leishmania mexicana), sequence (Q27686 2-499 E452W): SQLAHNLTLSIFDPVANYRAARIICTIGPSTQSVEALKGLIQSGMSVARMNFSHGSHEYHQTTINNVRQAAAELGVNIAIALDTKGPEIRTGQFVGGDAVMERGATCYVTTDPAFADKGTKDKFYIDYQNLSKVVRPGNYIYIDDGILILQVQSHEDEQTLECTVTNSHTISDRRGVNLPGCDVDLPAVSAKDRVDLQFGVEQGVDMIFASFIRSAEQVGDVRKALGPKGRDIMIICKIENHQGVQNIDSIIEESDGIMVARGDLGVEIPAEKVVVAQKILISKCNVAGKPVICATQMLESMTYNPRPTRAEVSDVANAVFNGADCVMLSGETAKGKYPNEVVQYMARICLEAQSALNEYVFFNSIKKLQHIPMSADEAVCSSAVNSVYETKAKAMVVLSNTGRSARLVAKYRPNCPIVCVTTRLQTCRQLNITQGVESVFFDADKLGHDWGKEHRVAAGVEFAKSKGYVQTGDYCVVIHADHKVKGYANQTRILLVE
Cytochrome P450 2C19 (Homo sapiens), sequence (P33261 whole entry, looked up): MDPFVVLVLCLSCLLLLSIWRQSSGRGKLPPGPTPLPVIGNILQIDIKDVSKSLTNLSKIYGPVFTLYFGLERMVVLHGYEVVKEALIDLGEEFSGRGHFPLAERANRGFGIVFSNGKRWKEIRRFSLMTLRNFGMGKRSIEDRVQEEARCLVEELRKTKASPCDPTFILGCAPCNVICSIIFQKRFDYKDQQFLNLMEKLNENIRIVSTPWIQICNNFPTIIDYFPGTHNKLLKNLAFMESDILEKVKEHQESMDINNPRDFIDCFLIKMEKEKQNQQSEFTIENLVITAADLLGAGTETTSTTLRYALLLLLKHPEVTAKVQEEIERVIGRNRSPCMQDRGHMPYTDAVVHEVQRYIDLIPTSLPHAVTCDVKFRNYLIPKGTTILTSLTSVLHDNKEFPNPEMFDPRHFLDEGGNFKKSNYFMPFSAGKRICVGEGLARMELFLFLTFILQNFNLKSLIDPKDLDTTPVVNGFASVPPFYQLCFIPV
Guanine nucleotide-binding protein G(i) subunit alpha-1 (Homo sapiens), sequence (P63096 whole entry, looked up): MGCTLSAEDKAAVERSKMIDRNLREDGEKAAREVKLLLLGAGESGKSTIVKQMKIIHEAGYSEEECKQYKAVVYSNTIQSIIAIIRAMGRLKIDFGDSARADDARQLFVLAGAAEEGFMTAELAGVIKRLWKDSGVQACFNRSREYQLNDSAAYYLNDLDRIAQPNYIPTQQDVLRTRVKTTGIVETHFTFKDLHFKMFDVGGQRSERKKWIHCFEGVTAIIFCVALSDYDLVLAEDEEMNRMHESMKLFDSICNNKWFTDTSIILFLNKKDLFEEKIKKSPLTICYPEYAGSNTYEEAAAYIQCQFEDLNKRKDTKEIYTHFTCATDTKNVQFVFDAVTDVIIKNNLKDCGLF
Cytochrome P450 3A4 (Homo sapiens), sequence (P08684 whole entry, looked up): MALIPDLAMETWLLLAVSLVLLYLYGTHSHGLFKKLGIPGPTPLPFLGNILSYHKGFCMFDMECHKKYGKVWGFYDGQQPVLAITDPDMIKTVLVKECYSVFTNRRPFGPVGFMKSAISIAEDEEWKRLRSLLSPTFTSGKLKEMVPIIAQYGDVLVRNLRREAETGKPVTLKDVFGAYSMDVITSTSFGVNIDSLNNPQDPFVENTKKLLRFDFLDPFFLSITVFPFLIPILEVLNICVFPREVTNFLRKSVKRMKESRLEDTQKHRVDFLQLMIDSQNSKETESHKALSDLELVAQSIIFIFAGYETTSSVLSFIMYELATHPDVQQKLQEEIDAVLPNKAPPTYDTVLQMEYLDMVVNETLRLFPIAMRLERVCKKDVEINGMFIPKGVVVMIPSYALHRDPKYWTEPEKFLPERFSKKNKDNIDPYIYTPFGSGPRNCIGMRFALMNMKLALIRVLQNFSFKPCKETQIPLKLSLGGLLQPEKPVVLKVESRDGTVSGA
Cytochrome P450 2D6 (Homo sapiens), sequence (P10635 whole entry, looked up): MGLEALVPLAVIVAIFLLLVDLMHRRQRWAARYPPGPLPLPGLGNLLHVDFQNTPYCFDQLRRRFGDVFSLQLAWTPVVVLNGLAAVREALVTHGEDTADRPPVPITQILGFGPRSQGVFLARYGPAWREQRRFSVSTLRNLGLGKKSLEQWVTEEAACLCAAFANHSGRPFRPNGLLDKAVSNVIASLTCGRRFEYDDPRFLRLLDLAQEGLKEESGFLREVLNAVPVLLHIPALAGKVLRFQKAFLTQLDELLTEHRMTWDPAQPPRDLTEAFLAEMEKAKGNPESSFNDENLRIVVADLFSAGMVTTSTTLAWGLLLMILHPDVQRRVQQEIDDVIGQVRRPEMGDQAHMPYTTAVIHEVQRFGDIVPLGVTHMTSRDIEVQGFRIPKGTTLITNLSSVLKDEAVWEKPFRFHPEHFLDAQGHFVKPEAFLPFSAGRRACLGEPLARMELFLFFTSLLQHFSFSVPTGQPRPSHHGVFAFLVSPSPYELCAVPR
Muscarinic acetylcholine receptor M1 (Rattus norvegicus), sequence (P08482 whole entry, looked up): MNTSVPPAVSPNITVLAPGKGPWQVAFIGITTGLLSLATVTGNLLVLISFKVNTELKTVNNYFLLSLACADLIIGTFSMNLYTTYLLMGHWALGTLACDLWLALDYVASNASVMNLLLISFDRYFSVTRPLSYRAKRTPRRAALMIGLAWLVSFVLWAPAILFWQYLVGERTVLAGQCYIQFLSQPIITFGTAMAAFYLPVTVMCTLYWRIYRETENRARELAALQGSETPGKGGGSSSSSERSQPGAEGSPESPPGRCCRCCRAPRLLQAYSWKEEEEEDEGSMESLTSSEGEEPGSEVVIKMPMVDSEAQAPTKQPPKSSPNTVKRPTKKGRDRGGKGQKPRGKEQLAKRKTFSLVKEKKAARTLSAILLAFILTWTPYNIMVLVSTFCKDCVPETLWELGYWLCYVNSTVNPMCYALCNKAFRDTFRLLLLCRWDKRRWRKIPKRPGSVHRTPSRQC
Cytochrome P450 2C9 (Homo sapiens), sequence (P11712 whole entry, looked up): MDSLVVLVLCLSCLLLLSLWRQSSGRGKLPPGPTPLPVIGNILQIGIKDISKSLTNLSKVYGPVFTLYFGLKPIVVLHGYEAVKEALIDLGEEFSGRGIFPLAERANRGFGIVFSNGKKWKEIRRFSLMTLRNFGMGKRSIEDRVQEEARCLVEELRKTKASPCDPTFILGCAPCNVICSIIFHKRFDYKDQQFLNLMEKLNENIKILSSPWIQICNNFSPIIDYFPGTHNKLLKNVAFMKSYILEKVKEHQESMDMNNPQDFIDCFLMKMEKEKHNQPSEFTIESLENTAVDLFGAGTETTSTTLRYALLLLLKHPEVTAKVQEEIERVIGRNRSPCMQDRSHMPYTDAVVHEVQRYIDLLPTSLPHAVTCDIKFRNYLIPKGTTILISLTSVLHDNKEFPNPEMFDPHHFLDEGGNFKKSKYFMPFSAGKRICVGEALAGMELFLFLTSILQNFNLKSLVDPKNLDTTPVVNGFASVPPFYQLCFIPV

Take `CCCCC1C(=O)N(c2ccccc2)N(c2ccccc2)C1=O`: the Potency result in assay [1], in [2], in [4], in assay [6], in assay [7] and in assay [10] was “inactive” in each case. The Potency result in assay [12] was “inactive”. Besides, the outcome in assay [3], in assay [5], in assay [8] and in assay [11] was inactive. Further, in assay [9], the activation is -18.4% and -5.39%.
Regarding `O=C(O)c1cc(O)c2c(c1)C(=O)c1cccc(O)c1C2=O`, the Potency entry in assay [1], in [2], in assay [4] and in assay [13] was “inactive” throughout. For the same compound, the result in assay [3] and in [14] was inactive.
For `O=c1[nH]cnc2c1ncn2[C@H]1CC[C@@H](CO)O1`, the Potency result in [1], in assay [2], in [4] and in assay [13] was “inactive” throughout. Further, the outcome in assay [3] was inactive.
Turning to `CCN(CC)CCOC(=O)c1ccc(N)cc1`, the compound was called inactive in [5], in assay [8] and in assay [11]. Further, the Potency entry in [13], in assay [15], in [10] and in assay [12] was “inactive” throughout.
As for `CN(C)CCC(c1ccccc1)c1ccccn1` (configuration not stated), the Potency entry in [1], in assay [2], in [4] and in assay [13] was “inactive” each time. In addition, the compound was called inactive in assay [3], in assay [8] and in assay [11].
For the compound `NCCS`, the result in [5], in assay [8], in assay [11], in assay [16] and in [17] was inactive. In addition, the Potency entry in assay [13], in assay [15], in assay [10] and in [12] was “inactive” throughout.
Turning to `CC(=O)N[C@@H](CS)C(=O)O`, the compound was classed as inactive in [5] and in assay [16]. Moreover, the Potency entry in assay [13] and in assay [12] was “inactive” in each case.
On to `C[N+](C)(C)CC(=O)O`, for which the compound was classed as inactive in assay [5], in [16] and in assay [17]. Also, the Potency result in assay [10] and in assay [12] was “inactive” throughout.
Take `COc1ccc(-c2coc3cc(O)ccc3c2=O)cc1`: the Potency result in assay [18] and in assay [13] was “inactive” throughout. The outcome in assay [14], in assay [8] and in assay [11] was inactive.
As for `Clc1ccc(Cn2c(CN3CCCC3)nc3ccccc32)cc1`, the outcome in assay [5], in [14] and in assay [17] was inactive. The Potency is 1.26 µM (active) and 794 nM (active) in assay [6]; 199 nM (active) in [7]. The Potency entry in [10] and in assay [12] was “inactive” in each case.
Regarding `c1cc(-c2sc(-c3ccncc3)c(-c3ccncc3)c2-c2ccncc2)ccn1`, the Potency in [18] was 2 µM (active); in [13], 316 nM (active); in assay [7], 1580 nM (active). Besides, the activity change, positive = activation in [14] was -102% [at 11.4 µM]. Besides, the activation in [9] was -25.7%.
